Among the test systems are SR leukemia; OVCAR-8 ovarian; OVCAR-5 ovarian; OVCAR-4 ovarian; SK-OV-3 ovarian; IGROV1 ovarian; OVCAR-3 ovarian; HS 578T breast; NCI/ADR-RES ovarian.
Test in all cases: NCI-60 one-dose screen, 48 h (100 = growth as untreated, 0 = no growth, -100 = all killed)
Settings in all cases: 10 µM unless noted

This is part of a sample that, as a whole, favours compounds with a hit. Of some 83,000 tested, about 20% had one in any assay.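 For each line, cells grew in 96-well plates with the test compound present at a single concentration for 48 hours.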 Unmarked numbers belong to inactive results. Active and inactive are the calls of the source. Rule for the calls: active = growth percent below 10; inactive = the rest.

These results are taken from PubChem BioAssay (NCI).

In the case of `CC(=O)O[C@H]1CC2CCC3C(CC[C@@]4(C)C3C[C@H]([N+]3(C)CCCCC3)[C@@H]4OC(C)=O)[C@@]2(C)C[C@@H]1N1CCCCC1` (stereo partly specified), the growth is 99.5% in the experiment with SR leukemia; 98.1% in the experiment with OVCAR-8 ovarian; 110% in the experiment on OVCAR-5 ovarian; 103% in the experiment with OVCAR-4 ovarian; 106% in the experiment on SK-OV-3 ovarian; 111% in the experiment with IGROV1 ovarian. For the same compound, the growth in the experiment on OVCAR-3 ovarian is 112%; in the experiment with HS 578T breast, 65%; in the experiment on NCI/ADR-RES ovarian, 103%.
`Cc1ccc(/C=C2\COc3ccc(O)cc3C2=O)cc1`: the growth is 12.7% in the experiment with SR leukemia; 91.7% with OVCAR-8 ovarian; 102% in the experiment on OVCAR-5 ovarian; 93.3% in the experiment with OVCAR-4 ovarian; 126% in the experiment on SK-OV-3 ovarian; 95.1% with IGROV1 ovarian. Besides, the growth with OVCAR-3 ovarian is 101%; in the experiment on HS 578T breast it was 97.5%; in the experiment with NCI/ADR-RES ovarian it was 101%.
For `C=C1C(=O)O[C@H]2[C@H]1CC/C(COC(=O)NCc1ccc(Cn3c(=O)sn(CCCCC)c3=O)cc1)=C\CC[C@@]1(C)O[C@@H]21`, the growth in the experiment on SR leukemia was 3.58% (active); with OVCAR-8 ovarian, 58%; with OVCAR-5 ovarian it was 72.5%; in the experiment with OVCAR-4 ovarian, 29.5%; with SK-OV-3 ovarian, 93.6%; in the experiment with IGROV1 ovarian it was 24.1%. Also, the growth in the experiment on OVCAR-3 ovarian is -56.1% (active); with HS 578T breast, 71%; with NCI/ADR-RES ovarian, 99.8%.
For `O=C(CN1C(=O)S/C(=C\C(Cl)=C\c2ccccc2)C1=O)NCCc1ccc(O)cc1`, the growth was 1.71% (active) with SR leukemia; 14% in the experiment on OVCAR-8 ovarian; 77.7% with OVCAR-5 ovarian; 56.4% in the experiment on OVCAR-4 ovarian; 90.1% in the experiment on SK-OV-3 ovarian; -12.9% (active) in the experiment with IGROV1 ovarian. Besides, the growth with OVCAR-3 ovarian is -14.4% (active); in the experiment with HS 578T breast it was 36.3%; in the experiment on NCI/ADR-RES ovarian, 19.6%.
`CS(=O)(=O)Nc1cc(-c2ccc3ncnc(Nc4ccc5c(cnn5Cc5cccc(F)c5)c4)c3c2)cnc1Cl`: the growth was 4.76% (active) in the experiment with SR leukemia; 28.1% with OVCAR-8 ovarian; 7.19% (active) in the experiment with OVCAR-5 ovarian; 26.4% with OVCAR-4 ovarian; -17.7% (active) in the experiment on SK-OV-3 ovarian; -51.2% (active) with IGROV1 ovarian. For the same compound, the growth in the experiment with OVCAR-3 ovarian was -5.45% (active); in the experiment with HS 578T breast, -14.8% (active); in the experiment on NCI/ADR-RES ovarian, 78.2%.
`Cn1c(=O)c2nc(/C=C/c3ccccc3)c(=O)[nH]c2n(C)c1=S`: the growth in the experiment on SR leukemia is 111%; in the experiment with OVCAR-8 ovarian it was 105%; in the experiment with OVCAR-5 ovarian, 110%; in the experiment on OVCAR-4 ovarian, 107%; with SK-OV-3 ovarian it was 118%; in the experiment with IGROV1 ovarian, 107%. Besides, the growth in the experiment on OVCAR-3 ovarian was 116%; with HS 578T breast, 107%; in the experiment on NCI/ADR-RES ovarian, 106%.
`CCCCCCCCCc1ccc(OCCOCCOCCOCCOCCOCCOCCOCCOCCO)cc1`: the growth in the experiment on SR leukemia is -2.84% (active); in the experiment on OVCAR-8 ovarian, 9.01% (active); with OVCAR-5 ovarian it was 48.3%; with OVCAR-4 ovarian, 22.4%; in the experiment on SK-OV-3 ovarian it was 110%; in the experiment with IGROV1 ovarian, 24.4%. Also, the growth with OVCAR-3 ovarian was 2.54% (active); in the experiment with HS 578T breast it was 8.85% (active); with NCI/ADR-RES ovarian, 1.74% (active).
Consider `COC(=O)/C=C1/SC(=Nc2ccc(C(F)(F)F)cc2)N(CCc2c[nH]c3ccc(O)cc23)C1=O`, for which the growth is -35.5% (active) in the experiment with SR leukemia; 13.9% in the experiment with OVCAR-8 ovarian; -25.9% (active) in the experiment with OVCAR-5 ovarian; -45.6% (active) with OVCAR-4 ovarian; -5.47% (active) with SK-OV-3 ovarian; -54.2% (active) in the experiment with IGROV1 ovarian. The growth was -31.1% (active) with OVCAR-3 ovarian, 7.87% (active) in the experiment with HS 578T breast and 21% in the experiment with NCI/ADR-RES ovarian.
Regarding `COC(=O)CC[C@H](C)[C@H]1CC[C@H]2[C@@H]3CC[C@@H]4CC5(CC[C@]4(C)[C@H]3CC(=O)[C@]12C)Nc1ccccc1NC5=NC(C)(C)C` (stereo partly specified), the growth with SR leukemia is 50%; in the experiment on OVCAR-8 ovarian, 87.5%; in the experiment on OVCAR-5 ovarian, 89.1%; with OVCAR-4 ovarian, 57.5%; in the experiment with SK-OV-3 ovarian it was 97%; in the experiment on IGROV1 ovarian, 93.8%. Moreover, the growth was 76% in the experiment on OVCAR-3 ovarian, 88.7% with HS 578T breast and 94.9% in the experiment on NCI/ADR-RES ovarian.
For the compound `Cc1cc(N2CCCCC2)cc(C)c1-c1csc(NC(=O)c2ccncc2)n1`, the growth with SR leukemia is 37.7%; in the experiment on OVCAR-5 ovarian it was 92.6%; with OVCAR-4 ovarian it was 24.2%; in the experiment on SK-OV-3 ovarian, 62.6%; in the experiment on IGROV1 ovarian it was 64.4%; in the experiment on OVCAR-3 ovarian, 50.5%. In addition, the growth with HS 578T breast is 75.2%; in the experiment with NCI/ADR-RES ovarian it was 56.4%.
Consider `CCOC(=O)c1ccc2c(c1)nc(-c1ccccc1)n2C1CCCCC1`, for which the growth with SR leukemia is 62.9%; in the experiment with OVCAR-8 ovarian it was 89.5%; in the experiment with OVCAR-5 ovarian, 117%; in the experiment on OVCAR-4 ovarian, 102%; with SK-OV-3 ovarian it was 36.7%; in the experiment on IGROV1 ovarian, 106%. Besides, the growth in the experiment with OVCAR-3 ovarian is 108%; in the experiment with HS 578T breast, 111%; with NCI/ADR-RES ovarian, 105%.
Consider `O=CN1N=C(c2cccc(Nc3ccnc4cc(Cl)ccc34)c2)CC1c1ccccc1` (stereo unspecified), for which the growth in the experiment on SR leukemia is 9.69% (active); in the experiment on OVCAR-8 ovarian, 38%; in the experiment on OVCAR-5 ovarian, 36.3%; in the experiment with OVCAR-4 ovarian, 41.2%; in the experiment with SK-OV-3 ovarian, 8.25% (active); in the experiment on IGROV1 ovarian, 28.9%. The figures for the growth in the experiment with OVCAR-3 ovarian, with HS 578T breast and in the experiment on NCI/ADR-RES ovarian were -12.9% (active), 1.24% (active) and 3.37% (active), respectively.
In the case of `O=c1c2cccc3c(N4CCCC4)ccc(c32)c2nc3ccccc3n12`, the growth in the experiment with SR leukemia is 20.2%; in the experiment with OVCAR-8 ovarian, 66%; with OVCAR-5 ovarian, 106%; with OVCAR-4 ovarian, 78.8%; in the experiment with SK-OV-3 ovarian, 79.1%; in the experiment with IGROV1 ovarian, 57.1%. Moreover, the growth in the experiment with OVCAR-3 ovarian is 98.2%; with HS 578T breast, 67.2%; in the experiment on NCI/ADR-RES ovarian, 83%.
As to `COC(=O)[C@]12CCC(C)(C)C[C@H]1[C@H]1/C(=N/OCCc3nn[nH]n3)C[C@@H]3[C@@]4(C)CC[C@H](OC(C)=O)C(C)(C)[C@@H]4CC[C@@]3(C)[C@]1(C)CC2`, the growth in the experiment with SR leukemia was 31.8%; with OVCAR-8 ovarian, 29.7%; in the experiment with OVCAR-5 ovarian, 74.4%; with OVCAR-4 ovarian, 25.3%; in the experiment with SK-OV-3 ovarian, 58.7%; in the experiment with IGROV1 ovarian it was 30.9%. For the same compound, the growth with OVCAR-3 ovarian is 31.8%; with HS 578T breast it was 48.3%; with NCI/ADR-RES ovarian, 30.1%.
As to `COc1ccc(F)cc1/C=C/C(=O)/C=C(/C=C/c1cc(F)ccc1OC)OB(F)F`, the growth was -0.793% (active) in the experiment on SR leukemia; 7.46% (active) in the experiment with OVCAR-8 ovarian; 48.9% with OVCAR-5 ovarian; 28.8% with OVCAR-4 ovarian; 97% with SK-OV-3 ovarian; 25% in the experiment with IGROV1 ovarian. The growth was 1.71% (active) in the experiment with OVCAR-3 ovarian, 19.9% in the experiment on HS 578T breast and 19.8% in the experiment with NCI/ADR-RES ovarian.
On to `Cc1ccc(C[P+](c2ccccc2)(c2ccccc2)c2ccccc2)cc1`, for which the growth is -3.87% (active) in the experiment with SR leukemia; 15.6% in the experiment on OVCAR-8 ovarian; 7.45% (active) in the experiment on OVCAR-5 ovarian; 1.45% (active) in the experiment on OVCAR-4 ovarian; 6.84% (active) in the experiment on SK-OV-3 ovarian; 18.7% in the experiment with IGROV1 ovarian. In addition, the growth with OVCAR-3 ovarian is 5.95% (active); in the experiment with HS 578T breast, 8.62% (active); in the experiment with NCI/ADR-RES ovarian, 93.5%.
On to `O=S(=O)(NCCCNc1nccc(-c2c(-c3ccc(F)c(O)c3)nc3occn23)n1)c1ccc(Cl)cc1`, for which the growth in the experiment on SR leukemia was 55.5%; with OVCAR-8 ovarian, 66.3%; in the experiment with OVCAR-5 ovarian, 118%; in the experiment with OVCAR-4 ovarian, 81.3%; in the experiment on SK-OV-3 ovarian, 64.4%; in the experiment on IGROV1 ovarian, 62.3%. The growth in the experiment with OVCAR-3 ovarian is 95.3%; in the experiment with HS 578T breast, 64%; in the experiment with NCI/ADR-RES ovarian, 96.4%.
Turning to `Cc1cc(=O)oc2cc(OCc3nn4c(Nc5nc6ccccc6s5)c(-c5ccccc5)nc4s3)ccc12`, the growth with SR leukemia is 94.7%; with OVCAR-8 ovarian, 80.4%; in the experiment with OVCAR-5 ovarian, 97.5%; with OVCAR-4 ovarian it was 61.4%; in the experiment with SK-OV-3 ovarian, 92%; in the experiment with IGROV1 ovarian, 89.2%. For the same compound, the growth in the experiment on OVCAR-3 ovarian was 95.3%; in the experiment on HS 578T breast, 78.1%; in the experiment on NCI/ADR-RES ovarian it was 84.6%.
